Values joined by “and” are separate entries in the source; they are usually repeats but may differ in a detail not shown here. Identical values can stand only once. Inconclusive results are not listed. Active and inactive are the calls of the source. The call rests on the fitted dose curve.
target: Bile acid receptor (Homo sapiens) (UniProt Q96RI1); experiment: qHTS assay for small molecule agonists of farnesoid X receptor signaling (AID 588527); conditions: HEK293T FXR-UAS-bla, beta-lactamase ratio, 16 h; activation: hits give high values;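 further: series mostly up to about 77 µM; 0% = vehicle basal and 100% = reference agonist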
Sequence (Q96RI1 whole entry, looked up): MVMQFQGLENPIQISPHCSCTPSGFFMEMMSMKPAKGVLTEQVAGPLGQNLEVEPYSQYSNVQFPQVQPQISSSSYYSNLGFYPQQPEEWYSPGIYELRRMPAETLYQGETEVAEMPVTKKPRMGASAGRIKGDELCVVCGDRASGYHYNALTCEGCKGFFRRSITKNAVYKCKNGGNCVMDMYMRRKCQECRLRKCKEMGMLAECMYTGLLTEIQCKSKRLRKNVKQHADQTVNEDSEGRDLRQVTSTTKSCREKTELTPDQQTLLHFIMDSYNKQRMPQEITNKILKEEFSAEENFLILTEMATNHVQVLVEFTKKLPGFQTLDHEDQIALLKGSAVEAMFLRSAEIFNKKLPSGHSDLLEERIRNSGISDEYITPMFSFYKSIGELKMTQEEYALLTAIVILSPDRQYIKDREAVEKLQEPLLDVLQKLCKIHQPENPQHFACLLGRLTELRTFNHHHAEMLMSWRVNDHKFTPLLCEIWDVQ
Summary of the method: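 FXR-UAS-bla HEK293T cells (10% dialyzed FBS) preincubated 5-7 h at 37 C, then compounds at up to 92 uM for 16 h at 37 C. CCF4 beta-lactamase read-out after 2 h RT. Normalized to chenodeoxycholic acid (100 uM) and DMSO; Hill fit gave EC50 and efficacy.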

SMILES | activation
OCC(CO)(CO)COCC(CO)(CO)CO | -6.39% (inactive)
Cc1ccc2cccnc2c1 | 1.5% (inactive)
CC(C)c1ccc(C(C)C)cc1 | 2.92% (inactive)
Cc1ccc([N+](=O)[O-])cc1N | -0.807% (inactive) and -1.04% (inactive)
CCCCCCCCCC[N+](C)(C)Cc1ccccc1 | 3.15% (inactive)
CC(=O)OC(C(=O)c1ccccc1)c1ccccc1 (stereo not given) | -3.38% (inactive)
CCCCCC/C(C=O)=C\c1ccccc1 | -2.14% (inactive)
O=Cc1ccc(CO)o1 | 2.1% (inactive)
Nc1ccc(S(=O)(=O)O)cc1 | -1.98% (inactive) and -2.03% (inactive)
Nc1ccc(N)c(Cl)c1 | -0.837% (inactive)
CCCCCCCCCCCCCCCO | -2.39% (inactive)
C=CCOC(=O)CCCCCCCC | -1.24% (inactive)
CCCCC | -0.0908% (inactive)
CCCCCCCCCCCCCCCCN(C)C | 3.83% (inactive)
O=C(O)c1ccc2c(c1)C(=O)OC2=O | -5.89% (inactive)
CCCCCCCCCc1ccccc1 | 2.7% (inactive)
BrC1CCC(Br)C(Br)CCC(Br)C(Br)CCC1Br (stereo not given) | 3.55% (inactive)
CO[Si](CCCNCCC[Si](OC)(OC)OC)(OC)OC | 1.6% (inactive)
O=C(Nc1ccccc1)c1cc(Cl)ccc1O | 1.59% (inactive)
CC(C)Cc1nccs1 | -0.154% (inactive)

SMILES | activation
CC(C)C[C@H](NC(=O)OCC1c2ccccc2-c2ccccc21)C(=O)O | -0.845% (inactive)
CCOCCOCCOCCO | 2.46% (inactive)
C=CCCCCCC | -0.782% (inactive)
CCCCCCCCOc1ccc(C(=O)O)cc1 | 11.7% (inactive)
O=P(O)(O)O | 0.993% (inactive)
N=C1C=CC(=C(c2ccc(N)cc2)c2ccc(N)cc2)C=C1 | 3.86% (inactive)
Cn1c(=O)[nH]c(=O)n(C2CCCCC2)c1=O | 2.64% (inactive)
CC(=O)O[C@@H]1CC(C)=C2[C@H]1[C@H](C)CC[C@H]2/C=C(\C)C(=O)O | 0.825% (inactive)
CCCCOC(=O)/C=C\C(=O)OCCCC | -3.9% (inactive)
CCC(C)Nc1ccc(NC(C)CC)cc1 (stereo not given) | -2.74% (inactive)
NC1=NC(S)C2N=CN=C2N1 (stereo not given) | 2.34% (inactive)
Cc1ccc(CO)cc1 | -3.46% (inactive)
COc1ccc(OC)c(OC)c1 | 0.0379% (inactive)
O=C(OCCOCCOC(=O)c1ccccc1)c1ccccc1 | -0.568% (inactive)
Cc1ccc(C(C)(C)C)c(O)c1 | -1.53% (inactive)
O=C(O)C1(C(=O)Nc2ccc(Cl)cc2Cl)CC1 | -11.8% (inactive)
CCCCCCCC(=O)Oc1c(Br)cc(C#N)cc1Br | 1.95% (inactive)
O=C1c2ccccc2C(=O)C1(O)O | 2.64% (inactive)
CC(C)OB(OC(C)C)OC(C)C | -0.77% (inactive)
CCCCCCCCCC(=O)OC | -0.517% (inactive)

From PubChem BioAssay (NCATS)
